Experimental findings from PubChem BioAssay are described below.

Experiment [1] deals with Plasmodium falciparum Sir2 (PF13_0152, Sir2A). Put plainly: Plasmodium falciparum Sir2A binding compounds – biochemical, small-molecule microarray, 635 nm fluorescence, primary screen (AID 1098).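 Also: score merges spot fluorescence intensity with its signal-to-noise ratio.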 Particulars: fluorescence 635 nm, higher = more signal.
A short description of experiment [2]: probe aDKK1 binding to arrayed compounds – biochemical, biotinylated probe, 635/667 nm fluorescence, primary screen (AID 1099).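 Also: score merges 667nm spot fluorescence with signal to noise across triplicate slides.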 Particulars: small-molecule microarray, higher = more signal.
The nature of experiment [3]: probe aCHRDL2 binding to arrayed compounds – biochemical, biotinylated probe, 635/667 nm fluorescence, primary screen (AID 1100). Particulars: small-molecule microarray, higher = more signal.
Experiment [4] can be described thus: change in splice reporter luminescence, either direction, cell-based, HEK293, spliceosome inhibition project, primary screen (AID 1101).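 Also: HEK293 cells carrying a splicing-competent luciferase reporter gene; test concentration not given here.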 Particulars: HEK293 splicing luciferase reporter, 24 h, higher = more signal, called active from +8 up or from −8 down. A general note: Reporter assays use an easily measured gene product as a stand-in for the process of interest.

Experiment [5] has as its target Fibroblast growth factor 10 (Homo sapiens) (UniProt O15520). Put plainly: compounds binding fibroblast growth factor 10 – biochemical, small-molecule microarray, 635 nm fluorescence, primary screen (AID 1102). Particulars: FGF10 binding, fluorescence 635 nm, higher = more signal.
The test system of experiment [6] is glycogen synthase kinase-3 (GSK3A per assay name; protocol says GSK3B). Put plainly: compounds binding glycogen synthase kinase-3 – biochemical, small-molecule microarray, 635 nm fluorescence, GSK3A, primary screen (AID 1103). Also: the record names both GSK3A and GSK3B. Particulars: fluorescence 635 nm, higher = more signal.
In experiment [7] the target is Epidermal growth factor receptor (Homo sapiens) (UniProt P00533). Put plainly: compounds binding epidermal growth factor receptor – biochemical, small-molecule microarray, 635 nm fluorescence, primary screen (AID 1104).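 Also: score merges 667 nm emission intensity with spot signal to noise over triplicate slides.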 Particulars: EGFR binding, higher = more signal.
Chain of Epidermal growth factor receptor (Homo sapiens) (P00533 whole entry, looked up): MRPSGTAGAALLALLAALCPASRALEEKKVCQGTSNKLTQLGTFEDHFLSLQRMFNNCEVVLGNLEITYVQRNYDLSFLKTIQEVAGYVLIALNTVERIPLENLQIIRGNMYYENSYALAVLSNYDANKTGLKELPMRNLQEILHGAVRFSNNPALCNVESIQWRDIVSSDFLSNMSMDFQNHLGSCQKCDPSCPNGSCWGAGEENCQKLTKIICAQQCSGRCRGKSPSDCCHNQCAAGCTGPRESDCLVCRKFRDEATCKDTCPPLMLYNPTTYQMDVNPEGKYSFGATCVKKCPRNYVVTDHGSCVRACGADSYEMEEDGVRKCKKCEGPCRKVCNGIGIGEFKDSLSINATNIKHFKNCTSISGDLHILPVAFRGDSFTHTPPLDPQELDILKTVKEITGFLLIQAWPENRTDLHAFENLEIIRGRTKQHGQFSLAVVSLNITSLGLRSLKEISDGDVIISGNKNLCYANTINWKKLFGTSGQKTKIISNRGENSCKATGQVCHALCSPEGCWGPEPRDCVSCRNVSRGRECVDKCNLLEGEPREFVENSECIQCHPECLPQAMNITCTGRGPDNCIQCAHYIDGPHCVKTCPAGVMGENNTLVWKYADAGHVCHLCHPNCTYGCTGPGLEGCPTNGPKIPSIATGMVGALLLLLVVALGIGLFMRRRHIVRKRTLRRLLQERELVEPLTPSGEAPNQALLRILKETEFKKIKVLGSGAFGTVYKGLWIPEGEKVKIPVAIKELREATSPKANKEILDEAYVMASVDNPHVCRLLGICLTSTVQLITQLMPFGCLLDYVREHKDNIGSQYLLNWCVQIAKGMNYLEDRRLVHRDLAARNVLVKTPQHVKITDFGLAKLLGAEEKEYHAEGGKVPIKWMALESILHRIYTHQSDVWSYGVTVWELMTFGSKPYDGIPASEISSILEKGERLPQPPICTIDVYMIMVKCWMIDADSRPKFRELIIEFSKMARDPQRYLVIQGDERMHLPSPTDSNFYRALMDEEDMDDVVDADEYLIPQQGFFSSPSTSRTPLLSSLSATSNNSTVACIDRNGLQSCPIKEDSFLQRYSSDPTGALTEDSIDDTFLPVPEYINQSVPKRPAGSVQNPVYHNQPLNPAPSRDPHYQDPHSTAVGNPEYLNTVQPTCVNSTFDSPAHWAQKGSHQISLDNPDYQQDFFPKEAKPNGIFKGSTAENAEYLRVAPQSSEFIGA
Experiment [8] concerns the target Follistatin-related protein 3 (Homo sapiens) (UniProt O95633). Put plainly: compounds binding follistatin-related protein 3 – biochemical, small-molecule microarray, 635 nm fluorescence, primary screen (AID 1105).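 Also: score merges emission near 667 nm and signal to noise per printed spot across three slides.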 Particulars: FSTL3 binding, higher = more signal.
Experiment [9] concerns the target Dickkopf-related protein 1 (Homo sapiens) (UniProt O94907). Put plainly: small molecules binding DKK1 protein – biochemical, small-molecule microarray, 635 nm fluorescence scan, primary screen (AID 1106).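 Also: score merges emission near 667 nm with signal to noise over three replicate slides.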 Particulars: higher = more signal.
Experiment [10] concerns Inhibin beta A chain (activin A). Put plainly: small molecules binding activin A – biochemical, small-molecule microarray, 635 nm fluorescence scan, primary screen (AID 1107).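 Also: mouse activin A protein probed at 4.33 µg/mL on printed slides; score merges bound-protein fluorescence near 667 nm with spot signal-to-noise.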 Particulars: INHBA, higher = more signal.
The subject of experiment [11] is Human papillomavirus type 1a protein E7 (residues 44-93). Put plainly: small molecules binding HPV E7 44-93 – biochemical, small-molecule microarray, residues 44-93, 635 nm fluorescence, primary screen (AID 1108).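 Also: E7 fragment applied at 1 µg/mL in TBST for 1 h at 4 C; score combines spot fluorescence with its signal to noise ratio.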 Particulars: fluorescence 635 nm, higher = more signal.
Experiment [12] can be described thus: hepatitis C replication reporter changes, two-sided – Huh7 cells, luciferase reporter, HCV replication inhibitor project, primary screen (AID 1109).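 Also: huh7 hepatoma cells harbouring a luciferase neomycin HCV replicon reporter; luciferase luminescence as measure of HCV replicon replication; test concentration not given here.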 Particulars: Huh7 HCV replicon luciferase reporter, 48 h; higher = more signal.
Experiment [13] addresses Left-right determination factor 2 (Homo sapiens) (UniProt O00292). Put plainly: small molecules binding LEFTY2 protein – biochemical, small-molecule microarray, 635 nm fluorescence scan, primary screen (AID 1110). Particulars: higher = more signal.
In experiment [14] the target is Calmodulin-1 (Homo sapiens) (UniProt P0DP23). Put plainly: small molecules binding calmodulin-1 with EGTA – biochemical, small-molecule microarray, Cy5-labelled CALM1, profiling panel (AID 1111).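 Also: labelled calmodulin applied in Tris saline Tween buffer holding calcium plus EGTA and DTT.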 Particulars: Cy5-CALM1 binding fluorescence, higher = more signal.
For experiment [15] the target is unchanged. Put plainly: small molecules binding Ca-loaded calmodulin-1 – biochemical, small-molecule microarray, Cy5-labelled CALM1, plus calcium, artefact control for SMM control-protein annotation, profiling panel (AID 1112).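 Also: score merges spot fluorescence with signal to noise from triplicate slides.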 Particulars: Cy5-CALM1 binding fluorescence, higher = more signal.
The nature of experiment [16]: probe aWnt5a binding to arrayed compounds – biochemical, biotinylated probe, 635/667 nm fluorescence, primary screen (AID 1113).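 Also: score merges 667 nm fluorescence intensity with signal-to-noise per printed feature.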 Particulars: small-molecule microarray, higher = more signal.
Experiment [17] can be described thus: probe aShh binding to arrayed compounds – biochemical, biotinylated probe, 635/667 nm fluorescence, primary screen (AID 1114).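 Also: probe is biotin-labelled aShh protein from a stem cell growth factor screen; measures binding of labelled protein to compounds printed on the slide; score merges feature fluorescence at 667 nm with signal-to-noise.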 Particulars: small-molecule microarray, higher = more signal.
The nature of experiment [18]: probe aNog binding to arrayed compounds – biochemical, biotinylated probe, 635/667 nm fluorescence, primary screen (AID 1115).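 Also: probe is biotinylated aNog protein used at 0.15 µg/mL for 1 h at 4 C; z-score combines 667 nm fluorescence of each spot with its signal to noise.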 Particulars: small-molecule microarray, higher = more signal.
In experiment [19] the target is Torsin-1A-interacting protein 1 (Homo sapiens) (UniProt Q5JTV8). Put plainly: compound microarray binding of lysate hLAP1 – cell lysate, small-molecule microarray, COS7 lysate, 635/667 nm fluorescence, primary screen (AID 1116). Particulars: 635 nm fluorescence, higher = more signal.
Chain of Torsin-1A-interacting protein 1 (Homo sapiens) (Q5JTV8 whole entry, looked up): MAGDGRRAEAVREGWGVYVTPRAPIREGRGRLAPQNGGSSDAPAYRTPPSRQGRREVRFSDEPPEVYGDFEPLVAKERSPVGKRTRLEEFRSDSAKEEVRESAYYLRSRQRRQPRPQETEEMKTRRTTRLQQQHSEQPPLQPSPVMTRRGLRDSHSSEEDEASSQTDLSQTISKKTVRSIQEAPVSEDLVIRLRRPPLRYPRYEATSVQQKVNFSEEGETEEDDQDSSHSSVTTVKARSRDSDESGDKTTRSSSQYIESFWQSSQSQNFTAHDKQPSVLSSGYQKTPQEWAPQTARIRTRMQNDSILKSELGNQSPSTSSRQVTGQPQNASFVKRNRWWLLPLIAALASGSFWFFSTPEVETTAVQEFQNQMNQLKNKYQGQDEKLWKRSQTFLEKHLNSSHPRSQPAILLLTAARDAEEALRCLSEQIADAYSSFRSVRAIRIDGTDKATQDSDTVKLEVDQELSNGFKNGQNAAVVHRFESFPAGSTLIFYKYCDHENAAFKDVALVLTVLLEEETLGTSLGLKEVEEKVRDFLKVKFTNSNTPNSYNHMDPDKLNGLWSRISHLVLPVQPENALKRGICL
The target of experiment [20] is Alpha-bungarotoxin (Bungarus multicinctus) (UniProt P60615). Put plainly: compounds binding labelled alpha-BTX control protein – biochemical, small-molecule microarray, Alexa647 label, 635/667 nm fluorescence, artefact control for SMM control protein annotation, profiling panel (AID 1117). Particulars: alpha-BTX-A647 binding fluorescence, higher = more signal.
Chain of Alpha-bungarotoxin (Bungarus multicinctus) (P60615 whole entry, looked up): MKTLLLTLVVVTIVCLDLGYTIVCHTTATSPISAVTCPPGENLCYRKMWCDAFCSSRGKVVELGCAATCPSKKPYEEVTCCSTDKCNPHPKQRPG

Molecules are shown by their SMILES. Active and inactive are the calls of the source.

Chain of Fibroblast growth factor 10 (Homo sapiens) (O15520 whole entry, looked up): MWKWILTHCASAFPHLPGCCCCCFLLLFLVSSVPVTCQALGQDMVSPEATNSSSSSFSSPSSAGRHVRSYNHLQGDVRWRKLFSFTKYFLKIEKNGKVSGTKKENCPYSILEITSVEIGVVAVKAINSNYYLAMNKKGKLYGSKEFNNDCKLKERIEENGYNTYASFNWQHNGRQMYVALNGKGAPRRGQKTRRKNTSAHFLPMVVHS
Chain of Dickkopf-related protein 1 (Homo sapiens) (O94907 whole entry, looked up): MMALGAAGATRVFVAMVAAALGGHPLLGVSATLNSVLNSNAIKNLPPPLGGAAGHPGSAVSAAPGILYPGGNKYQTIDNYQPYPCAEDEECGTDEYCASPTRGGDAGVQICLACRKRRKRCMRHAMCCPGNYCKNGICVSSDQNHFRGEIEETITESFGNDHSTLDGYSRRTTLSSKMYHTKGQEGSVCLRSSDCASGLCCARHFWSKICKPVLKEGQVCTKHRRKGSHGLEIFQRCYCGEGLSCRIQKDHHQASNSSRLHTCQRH
Chain of Left-right determination factor 2 (Homo sapiens) (O00292 whole entry, looked up): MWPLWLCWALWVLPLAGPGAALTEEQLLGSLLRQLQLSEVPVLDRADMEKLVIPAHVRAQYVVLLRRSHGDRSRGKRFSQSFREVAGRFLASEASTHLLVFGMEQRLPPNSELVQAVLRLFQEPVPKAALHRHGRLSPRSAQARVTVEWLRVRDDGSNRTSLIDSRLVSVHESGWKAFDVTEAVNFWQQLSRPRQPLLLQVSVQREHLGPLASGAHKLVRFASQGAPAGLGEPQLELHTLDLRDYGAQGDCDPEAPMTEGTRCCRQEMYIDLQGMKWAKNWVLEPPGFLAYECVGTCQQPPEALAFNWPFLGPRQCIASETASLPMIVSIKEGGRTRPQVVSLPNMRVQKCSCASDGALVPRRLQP
Chain of Follistatin-related protein 3 (Homo sapiens) (O95633 whole entry, looked up): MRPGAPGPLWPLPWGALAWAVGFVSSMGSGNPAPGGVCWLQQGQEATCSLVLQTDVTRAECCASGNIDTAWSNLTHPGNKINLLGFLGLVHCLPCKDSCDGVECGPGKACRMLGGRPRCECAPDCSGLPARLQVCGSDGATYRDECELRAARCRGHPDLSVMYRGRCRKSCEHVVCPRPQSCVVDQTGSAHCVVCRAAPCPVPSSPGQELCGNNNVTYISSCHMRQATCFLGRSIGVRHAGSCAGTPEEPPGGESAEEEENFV

As to `O=C1OCCC=C[C@H]2OC34C=CCN(c5ccc6ccccc6c5)C(=O)[C@H]3N(CCCCCO)C(=O)[C@@H]4C12` (stereo not given in full), the composite z-score in experiment [1] was 1.8; in experiment [2], 0.0672; in experiment [3], 0.597; in experiment [5], -0.408; in experiment [6], -0.224; in [7] it was -0.162. Also, the composite z-score in [8] was -0.662; in experiment [9] it was -0.731; in experiment [10], 0.218; in experiment [11], 0.444; in experiment [13], -1.05; in [14] it was -0.491. The composite z-score in [15] was -0.0432; in [16], -0.147; in experiment [17] it was -0.0011; in [18] it was 0.438; in experiment [19], 1.92; in experiment [20], -0.264. Moreover, the values for the z-score in experiment [4] and in [12] were -0.606 (inactive) and -0.345, respectively.
For the compound `COC(=O)C[C@@H]1C[C@H](C)[C@]2(O1)C(=O)N(Cc1ccccc1)c1ccc(NC(C)=O)cc12`, the composite z-score in experiment [1] is 0.0968; in experiment [2] it was -0.148; in [3], -0.448; in experiment [5], 0.603; in experiment [6], 0.141; in [7] it was 0.324. Besides, the composite z-score is 0.389 in experiment [8]; 0.355 in [9]; 0.4 in experiment [10]; -0.654 in experiment [11]; 0.266 in [13]; -0.595 in experiment [14]. The composite z-score in [15] was -0.324; in experiment [16], -0.311; in [17], -0.543; in [18], 0.0034; in experiment [19] it was 0.458; in experiment [20] it was -0.194. Moreover, the z-score in experiment [4] is 0.247 (inactive); in [12] it was -0.249.
`NCCCCCNC(=O)[C@H]1C[C@H]2C(=O)NCC(=O)N2[C@H]1c1cccc(OCCO)c1`: the composite z-score was determined as 1.64 in experiment [1]; 0.31 in experiment [2]; 0.284 in [3]; 1.25 in experiment [5]; 1.29 in experiment [6]; 0.388 in experiment [7]. Further, the composite z-score in experiment [8] was 0.764; in experiment [9], 0.912; in experiment [10], -0.0463; in [11] it was 1.34; in experiment [13], 0.296; in experiment [14] it was 0.828. In addition, the composite z-score in [15] was 0.8; in experiment [16], -0.157; in experiment [17], 0.158; in experiment [18] it was -0.324; in experiment [19] it was 0.86; in experiment [20] it was 1.51. Further, the z-score in [4] is -0.284 (inactive); in experiment [12], -0.786.
As for `O=C1N(CCS(=O)(=O)c2ccccc2)Cc2ccccc2C[C@]12N=C(c1ccc(OCCCO)cc1)O[C@@H]2c1ccccc1`, the composite z-score in experiment [1] was determined as 1.24; in experiment [2], 0.467; in experiment [3] it was 0.655; in experiment [5] it was 1.4; in experiment [6], 1.3; in [7], 0.477. Moreover, the composite z-score is 1.18 in [8]; 0.784 in experiment [9]; 1.4 in experiment [10]; -0.183 in experiment [11]; 0.947 in experiment [13]; 2.54 in experiment [14]. Moreover, the composite z-score came to 0.422 in [15]; 0.122 in experiment [16]; 0.21 in [17]; 1.21 in experiment [18]; 1.88 in experiment [19]; 1.59 in [20]. The z-score in [4] is -1.46 (inactive); in [12] it was -2.19.
With `O=c1cccc(CCc2ccccc2)o1`, the composite z-score was 0.931 in experiment [1]; -0.232 in experiment [2]; -0.44 in [3]; 0.228 in experiment [5]; 0.599 in [6]; -0.834 in experiment [7]. The composite z-score was 0.153 in experiment [8]; 0.193 in [9]; 0.532 in experiment [10]; 0.744 in [11]; 0.103 in experiment [13]; -0.408 in experiment [14]. Moreover, the composite z-score in experiment [15] was -0.262; in experiment [16], -0.118; in experiment [17], 0.0952; in experiment [18] it was -0.0827; in experiment [19], -0.684; in experiment [20], 1.04. Moreover, the z-score in experiment [4] was 0.722 (inactive); in experiment [12], 0.237.
